Test results from PubChem BioAssay AID1510 (The Scripps Research Institute Molecular Screening Center, 2009).
Screen size: about 220,000 compounds; about 570 (0.26%) were called active. Rule as the data show it: active = inhibition above about 29%; inactive = the rest. The entries come from a sample that favours actives as a whole.

Target: Sphingosine 1-phosphate receptor 4 (Homo sapiens) (UniProt O95977)
Assay: S1P4 receptor antagonists, primary screen, cell-based (AID 1510);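 also: 0% = wells stimulated with agonist and 100% = vehicle wells without agonist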
Conditions: S1P4-expressing cells, antagonist mode, reporter read-out; at 4.98 µM; hits give high values

Chain of Sphingosine 1-phosphate receptor 4 (Homo sapiens) (O95977 whole entry, looked up): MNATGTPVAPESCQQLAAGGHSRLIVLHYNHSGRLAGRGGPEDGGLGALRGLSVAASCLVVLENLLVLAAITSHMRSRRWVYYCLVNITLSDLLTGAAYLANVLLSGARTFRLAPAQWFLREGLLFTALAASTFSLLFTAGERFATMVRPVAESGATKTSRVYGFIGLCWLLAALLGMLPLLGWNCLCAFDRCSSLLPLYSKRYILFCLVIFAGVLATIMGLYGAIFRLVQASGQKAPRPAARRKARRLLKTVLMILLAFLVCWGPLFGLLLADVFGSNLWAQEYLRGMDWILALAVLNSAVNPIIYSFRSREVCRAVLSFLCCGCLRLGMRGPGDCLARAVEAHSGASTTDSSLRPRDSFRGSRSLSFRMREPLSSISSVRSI

inhibition, active:
O=C(/C=C/Sc1ncn[nH]1)c1ccc(Cl)cc1 47.2%, O=C1C=C(c2ccc(Cl)cc2)C(=O)N1Nc1ccccc1 34.7%, Cc1cc2oc(C(=O)Nc3c(C)n(C)n(-c4ccccc4)c3=O)c(C)c2cc1Cl 29.2%, COc1ccc(-c2csc(NC3OC(=O)c4ccccc43)n2)cc1 (stereo unspecified) 30.9%, CC(C)c1ccc(N2CCN(C(=O)c3ccccc3NC(=O)/C=C(\C(=O)O)c3ccccc3)CC2)cc1 96%, CC[C@H]1CN2CCc3cc(OC)c(OC)cc3[C@@H]2C[C@@H]1C[C@H]1NCCc2cc(OC)c(OC)cc21 82.3%, C[C@@H](NC(=O)OC(C)(C)C)c1nnc(S(=O)(=O)Cc2ccccc2)o1 64%, CCc1c(C)nc2cc(-c3cccs3)[nH]n2c1=O 48.1%, CCOC(=O)/C=C/C(=O)OCC(=O)NC(c1ccccc1)c1ccccc1 36.3%, O=C(NC(Nc1nc2ccc([N+](=O)[O-])cc2s1)(C(F)(F)F)C(F)(F)F)c1ccccc1 41.2%, COc1ccc(NC(=O)/C(Cl)=C(/Cl)S(=O)Cc2ccc(C)cc2)cn1 (stereo unspecified) 59.5%, COc1ccc(CS(=O)/C(Cl)=C(/Cl)C(=O)Nc2ccc(OC)nc2)cc1 (stereo unspecified) 95.9%, O=C(/C=C/c1ccc(Cl)c([N+](=O)[O-])c1)c1ccc(O)cc1 46.2%

inhibition, inactive:
COc1cc2c(cc1O)[C@H](Cc1ccc(Oc3cc(C[C@@H]4NCCc5cc(OC)c(O)cc54)ccc3O)cc1)NCC2 -13.1%, O=C(NCCCc1ccccc1)C1CCC(CNc2c(N3CCCCC3)c(=O)c2=O)CC1 (stereo unspecified) 0.07%, CS(=O)(=O)c1ccc(Cl)c(NC(=O)Nc2ccccc2)c1 17.2%, Cc1ccc(COc2ccc(/C=N/NC(=O)CN3CCCCC3)cc2)cc1 -8.97%, COCCCN(C(=S)Nc1c(C)cc(C)cc1C)C(C)c1ccncc1 (stereo unspecified) -9.1%, O=C(CSc1nnnn1-c1ccc(O)cc1)c1ccc(F)cc1 6.46%, N#Cc1c(-c2cccs2)nc(SCC(=O)c2ccc(Br)cc2)[nH]c1=O 15.8%, O=C(Nc1ccccc1)OCc1cc(-c2ccc(Cl)cc2)on1 -6.25%, CC(=O)N1N=C(c2ccncc2)OC1(Cc1ccccc1)Cc1ccccc1 23.2%, O=C1Nc2cc(Cl)c(Cl)cc2N(O)N1c1ccccc1Cl -11.4%, CN(C)c1ccc(/C=C/C(=O)c2ccc(C(C)(C)C)cc2)cc1[N+](=O)[O-] -10.1%, FC(F)(F)c1cccc(-c2nc(COc3ccc(Cl)cc3Cl)no2)c1 -7.31%, CN1CCN(S(=O)(=O)c2cccc(C(=O)O)c2)CC1 -2.81%, O=c1c2cc(-c3ccccc3)sc2nc2n1N=C(c1cccs1)CS2 -3.31%, O=C(CCN1C(=O)C2C3C=CC(C3)C2C1=O)Oc1ccc2ccccc2c1 (stereo unspecified) 0.5%, Cc1nc2cc3c(cc2s1)OCO3 -20.6%, Cc1ccc(OCCOCCOc2ccc(Br)cc2/C=N\NC(=O)c2ccncc2)cc1 -17.4%, C/C(=N\Nc1ccc([N+](=O)[O-])cc1)c1ccc(-n2nncc2C(C)(C)C)cc1 -11.5%, CCn1cc(-c2cc(C(=O)O)on2)c(C)n1 -15.2%, COc1ccc(C[C@H]2CN3C(=NC[C@H]3C)N2CCNC(=O)CCC2CCCCC2)cc1 -5.06%, CCc1c(C)nc2cc(C)[nH]n2c1=O 5.94%, C=CCOCCN(C)C1=NS(=O)(=O)c2ccccc21 -5.99%, COc1ccccc1CNC(=O)Cn1c(=O)oc2cc(Cl)ccc21 0.8%, CCc1ccc(S(=O)(=O)NCC(O)COc2ccc(OC)cc2)cc1 (stereo unspecified) 2%, CN(C)c1ccc(C(=S)N2CCN(C(=S)Nc3ccc(Cl)cc3)CC2)cc1 -3.9%, O=C(CSc1ncn[nH]1)Nc1nc(-c2cccc([N+](=O)[O-])c2)cs1 0.29%, Cn1c(=O)c2c(nc(N/N=C/c3cccs3)n2Cc2ccc(Br)cc2)n(C)c1=O -19.2%, Cc1ccc(S(=O)(=O)Nc2nc3ccccc3s2)cc1[N+](=O)[O-] -9.6%, CC(=O)c1cccc(NC(=O)[C@@H](NC(N)=O)C(C)C)c1 -13.9%, Cc1ccc(NC(=O)CC2C(=O)N(Cc3ccccc3)C(=S)N2NC(=O)c2cccc(F)c2)c(C)c1 (stereo unspecified) 6.19%, COCCCNC(=S)NNC(=O)C(O)(c1ccccc1)c1ccccc1 -8.87%, Cc1ccc(C(=O)Nc2sc(Cc3ccc4c(c3)OCO4)c(C)c2C(N)=O)cc1 -11.1%, FC(F)Oc1ccccc1NC(=S)Nc1cccc(Cl)c1Cl 5.26%, O=C(C1CCN(S(=O)(=O)c2ccc(Br)s2)CC1)N1CCN(C2CCCCC2)CC1 -2.03%, COc1ccc(C)c(Cn2c(-c3nonc3N)nc3ccccc32)c1 -20.7%, CCOC(=O)c1sc(NC(=O)CSc2nc(O)c(Cc3ccccc3)c(=O)[nH]2)nc1C -8.89%, C/C(=N/O)c1ccc(N2C(=O)C3C4C=CC(C3C2=O)C2C3C(=O)N(c5ccc(/C(C)=N/O)cc5)C(=O)C3C42)cc1 (stereo unspecified) -4.36%, CN1C(=O)C(CC(=O)Nc2ccccc2)S/C1=N/c1nccs1 (stereo unspecified) -20.3%, O=C(O)C1CC=CCC1C(=O)Nc1ccccc1C(=O)N1CCN(c2ccccc2)CC1 (stereo unspecified) -6.52%, Cc1ccc2c(c1)C1CN(C)CCC1N2C(=S)Nc1ccc(Cl)cc1Cl (stereo unspecified) -21%, COc1ccc(N2CCC(CNC(=S)Nc3c(C)cccc3C)C2)cc1 (stereo unspecified) 4.09%, COC(=O)CC1=NN(c2nc(C)cc(C)n2)C(=O)C1 -14.2%, S=C(NCC1CCCO1)N1CCN(c2ccc(Cl)c(Cl)c2)CC1 (stereo unspecified) 4.85%, Cc1cc(C(=O)CSc2nc(N)cc(=O)[nH]2)c(C)n1-c1cccc(F)c1 -13.7%, COc1ccc(Nc2cc(Cl)ccc2C(=O)O)cn1 0.55%, CCOc1ccc(C(=O)Nc2cccc(-c3ccc4nncn4n3)c2)cc1 0.94%, O=C(CSc1cccc[n+]1[O-])NCCCc1ccccc1 14.6%, O=C(Nc1ccc(F)cc1F)N1CCCN(CCOc2ccccc2)CC1 6.19%, O=C(CN1CCCCC1)Nc1ccccc1Cl -3.07%, CC(=O)Nc1ccc(S(=O)(=O)N2CCN(c3ccc([N+](=O)[O-])c(NCCN4CCOCC4)c3)CC2)cc1 -3.22%, O=C(Nc1nnc(C2COc3ccccc3O2)o1)c1ccc(F)cc1 (stereo unspecified) -4.96%, O=C(/C=C/c1cccc([N+](=O)[O-])c1)NCCSCc1ccco1 -14.7%, CS(=O)(=O)N(CC(=O)N1CCN(c2ccc(F)cc2)CC1)C1CCCCC1 -13.7%, CNS(=O)(=O)c1ccc(NC(=O)C2CC(=O)N(c3ccc(Cl)cc3)C2)cc1 (stereo unspecified) 12.8%, CC(C)c1cc(NCc2ccccn2)n2c(nc3ccccc32)c1C#N 12.6%, CN(C)c1ccc(/C=C/C(=O)c2ccc(O)cc2)cc1[N+](=O)[O-] 6.74%, CCOc1ncccc1C(=O)N(CC)CC(=O)Nc1ccc(NC(C)=O)cc1 -27.8%, O=S1(=O)CCC(NC(=S)SCc2ccccc2Br)C1 (stereo unspecified) -3.75%, COCC(=O)Nc1cc(C(=O)OC)cc(C(=O)OC)c1 -10.1%, CN(C)CCNC(=O)Cc1ccc([N+](=O)[O-])cc1 -16%, CCc1ccc2ncc(C(=O)c3ccccc3)c(N3CCOCC3)c2c1 -14.8%, C[C@H](NC(=O)OC(C)(C)C)c1nnc(SCC(N)=O)o1 -7.8%, COc1cccc(NC(=O)c2nn(-c3ccc(OC)cc3OC)c(=O)c3ccccc23)c1 -8.83%, CC(C)C(C)(C#N)NC(=O)CSc1nncn1-c1ccccc1 (stereo unspecified) -9.99%, CCCCCC1CCC(c2nnc(SCC(C)=O)o2)CC1 (stereo unspecified) -13.8%, O=C(Nc1ccccc1)N1CCN(C2c3ccccc3-c3ccccc32)CC1 -2.81%, NC(=O)COC(=O)c1cc(S(=O)(=O)N2CCN(c3ccccc3)CC2)ccc1Cl -4.86%, Cc1nn(-c2ccccc2)c(C)c1NC(=O)CCl -19.8%, CCOC(=O)C(C(=O)OCC)C(C#N)c1ccccc1 (stereo unspecified) -19.7%, O=C1c2cccc3cc(Br)cc(c23)C(=O)N1Nc1ccccc1 -15.2%, O=C(Nc1ccccc1Cl)c1ccc2nsnc2c1 -7.15%, NC(=O)N/N=C\c1cccs1 -18.6%, O=C(NCc1ccc2c(c1)OCO2)c1ccc2c(c1)C(=O)N(CC1CCCO1)C2=O (stereo unspecified) 4.48%, COc1ccc(NC(=O)COC(=O)c2ccncc2)c(OC)c1 -5.29%, O=C(/C=C/c1ccc(Cl)cc1Cl)NCc1ccco1 3.88%, O=C(O)c1ccn(COc2ccc(Br)cc2)n1 3.75%, CC(C)(C)c1ccc(/C=C2\Oc3c(ccc(O)c3CN3CCN(CCO)CC3)C2=O)cc1 12.8%, Cc1cc(Nc2cccc(C)c2C)n2ncnc2n1 -10.4%, Cc1cccc(C(=O)Nc2ccccc2C(=O)NCc2cccnc2)c1 -7.4%, Cc1csc(CN(C)C(=O)CC2C(=O)NCCN2CC(C)(C)C)n1 (stereo unspecified) 2.01%, O=C(O)CCC(=O)Nc1nc2ccc([N+](=O)[O-])cc2s1 -2.95%, COc1ccc(C(=O)NCc2nnc(SCCOc3ccccc3)n2C)cc1 -1.19%, CC(=O)N1CCN(S(=O)(=O)c2c(F)cc(F)c(Cl)c2F)CC1 6.68%
